The record followed here is PubChem BioAssay (Tox21).

Structures are written as SMILES. “And” between values parts separate entries of the source, which are not always exact repeats. Identical values can stand only once. Records with an inconclusive call do not appear. Some compounds were tested as several samples or in several runs, with calls that do not always agree. The source made the active and inactive calls. Unless noted, calls follow the shape of the dose curve; as a rule, active = well fitted curve in the direction sought with a large enough effect in the repeat runs; inconclusive = weak or mixed curves; inactive = no such curve, though single readings can be large; an effect the other way counts as inactive or inconclusive.

The nature of assay [1]: qHTS assay to identify aromatase inhibitors - cell viability counter screen (AID 743084;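 also: cells stimulated with testosterone during compound exposure; nearly all actives have a fitted effect of over 55% in size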; also: potency is read from the fitted curve at half-maximal effect). (In qHTS, concentration-response curves come from the screen itself.)
In assay [2] the target is Aryl hydrocarbon receptor (Homo sapiens) (UniProt P35869). Put plainly: qHTS assay to identify small molecule that activate the aryl hydrocarbon receptor (AhR) signaling pathway (AID 743085).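 Also: HG2L7.5c1 human HepG2 liver cells with stably integrated DRE-driven firefly reporter; series mostly up to about 70 µM; nearly all actives have a fitted effect of over 15% in size.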 The method in brief: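 Reporter assay in engineered HepG2 line HG2L7.5c1, whose plasmid carries twenty dioxin responsive elements upstream of firefly luciferase. Treatment lasted 24 h at 37C; ONE-Glo luminescence gauged induction.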
Chain of Aryl hydrocarbon receptor (Homo sapiens) (P35869 whole entry, looked up): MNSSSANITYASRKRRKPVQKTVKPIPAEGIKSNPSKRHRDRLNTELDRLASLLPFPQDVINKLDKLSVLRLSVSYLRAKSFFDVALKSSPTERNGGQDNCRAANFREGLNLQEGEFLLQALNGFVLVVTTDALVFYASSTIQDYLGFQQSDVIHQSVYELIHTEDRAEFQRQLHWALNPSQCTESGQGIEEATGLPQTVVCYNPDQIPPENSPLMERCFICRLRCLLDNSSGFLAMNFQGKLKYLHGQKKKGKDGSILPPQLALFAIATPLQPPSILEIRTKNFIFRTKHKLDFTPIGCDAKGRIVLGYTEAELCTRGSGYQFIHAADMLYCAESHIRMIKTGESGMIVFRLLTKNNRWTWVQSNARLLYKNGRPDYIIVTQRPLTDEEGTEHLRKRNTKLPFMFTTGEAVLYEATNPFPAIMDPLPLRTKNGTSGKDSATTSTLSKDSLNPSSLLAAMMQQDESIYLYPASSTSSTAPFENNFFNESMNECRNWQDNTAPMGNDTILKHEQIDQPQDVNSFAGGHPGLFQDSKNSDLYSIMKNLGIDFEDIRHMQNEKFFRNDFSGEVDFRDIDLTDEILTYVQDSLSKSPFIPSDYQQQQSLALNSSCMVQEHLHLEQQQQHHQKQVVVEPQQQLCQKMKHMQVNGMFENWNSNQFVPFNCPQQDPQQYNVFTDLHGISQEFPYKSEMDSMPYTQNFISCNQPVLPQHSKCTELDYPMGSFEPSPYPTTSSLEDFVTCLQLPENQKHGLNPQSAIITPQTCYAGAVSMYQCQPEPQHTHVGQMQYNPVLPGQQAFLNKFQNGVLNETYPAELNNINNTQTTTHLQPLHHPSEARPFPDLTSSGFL

Assay [3] can be described thus: qHTS assay to identify small molecule that activate the aryl hydrocarbon receptor (AhR) signaling pathway - cell viability counter screen (AID 743086).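 Also: HepG2 liver cells carrying the AhR DRE luciferase reporter; series mostly up to about 70 µM; nearly all actives have a fitted effect of over 45% in size.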 A digest of the protocol:
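HepG2-AhR-luc (HG2L7.5c1) cells, 4000/well, were preincubated 5 h at 37C, exposed to compound in qHTS format for 24 hr at 37C, then given CellTiter-Fluor for 30 min; viability was read as fluorescence in the reporter wells.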

Assay [4] addresses Peroxisome proliferator-activated receptor gamma (Homo sapiens) (UniProt P37231). Nature of the assay: qHTS assay to identify small molecule agonists of the peroxisome proliferator-activated receptor gamma (PPARg) signaling pathway (AID 743094; active = well fitted activation curve with a large enough effect in the signal ratio in the repeat runs, not every such curve was filed as active; the % refers to the signal ratio). The method in brief: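 Reporter activation was scored by fluorescence of cleaved LiveBLAzer B/G substrate (1 h, room temperature) in PPARg-bla HEK293H cells previously treated 17 h at 37C with DMSO-dissolved compounds.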

Assay [5] in a line: qHTS assay for small molecule agonists of the antioxidant response element (ARE) signaling pathway (AID 743202; active = well fitted activation curve with a large enough effect in the signal ratio in the repeat runs, not every such curve was filed as active; the % refers to the signal ratio; also: potency is read from the fitted curve at half-maximal effect). A digest of the protocol:
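Steps: seed ARE-bla HepG2 cells (2,000/well); incubate 5 h at 37 C; add compounds by pin tool; incubate 16 h at 37 C; add FRET substrate; read fluorescence after 2 h at RT.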

Assay [6] is described as follows: qHTS assay for small molecule agonists of the antioxidant response element (ARE) signaling pathway - cell viability counter screen (AID 743203; calls by dose curve; also: nearly all actives have a fitted effect of over 55% in size). A digest of the protocol:
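Viability counter screen: stably transfected ARE-bla HepG2 line, 16 hrs compound exposure at 37C/5% CO2, ATP-based CellTiter-Glo luminescence measured in the reporter wells.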

The nature of assay [7]: qHTS assay for small molecule activators of the heat shock response signaling pathway - cell viability counter screen (AID 743209). Also: nearly all actives have a fitted effect of over 50% in size. The method in brief: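 Viability of HSE-bla HeLa cells is measured with CellTiter-Glo in the wells already used for the reporter read. Compound exposure lasts 5 h at 37 C, and luminescence is read after 30 min at room temperature.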
The nature of assay [8]: qHTS assay for small molecule activators of the heat shock response signaling pathway (AID 743210; active = well fitted activation curve with a large enough effect in the signal ratio in the repeat runs, with a control signal flat, not every such curve was filed as active; the % refers to the signal ratio; also: potency is read from the fitted curve at half-maximal effect;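 as to activation: HeLa cells with beta-lactamase reporter driven by heat shock elements; series mostly up to about 63 µM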). A digest of the protocol: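 Activation of heat shock element-controlled beta-lactamase expression is measured in HeLa cells by LiveBLAzer FRET fluorescence, with compound exposure lasting 5 h at 37 C and substrate loading 2.5 h at room temperature.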
Assay [9] concerns the target Peroxisome proliferator-activated receptor gamma (Homo sapiens) (UniProt P37231). Put plainly: qHTS assay to identify small molecule antagonists of the peroxisome proliferator-activated receptor gamma (PPARg) signaling pathway (AID 743191; calls by dose curve; also: nearly all actives have a fitted effect of over 30% in size; also: potency is read from the fitted curve at half-maximal effect). The method in brief: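 GeneBLAzer PPARg UAS-bla HEK293H cells carrying a UAS-driven beta-lactamase reporter were plated at 3000 cells/well, preincubated 5 h at 37C, then given compound for 17 h at 37C; LiveBLAzer B/G FRET substrate was read after 1 h at room temperature.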

Assay [10] is described as follows: qHTS assay to identify small molecule antagonists of the peroxisome proliferator-activated receptor gamma (PPARg) signaling pathway - cell viability counter screen (AID 743194). Also: nearly all actives have a fitted effect of over 55% in size. The method in brief: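 PPARg-UAS-bla HEK293H cells were plated, rested 5 h at 37 C, then treated with compounds plus rosiglitazone (50 nM final) for 17 h at 37 C; viability was then read by CellTiter-Glo luminescence after 30 min at room temperature.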

Chain of Peroxisome proliferator-activated receptor gamma (Homo sapiens) (P37231 whole entry, looked up): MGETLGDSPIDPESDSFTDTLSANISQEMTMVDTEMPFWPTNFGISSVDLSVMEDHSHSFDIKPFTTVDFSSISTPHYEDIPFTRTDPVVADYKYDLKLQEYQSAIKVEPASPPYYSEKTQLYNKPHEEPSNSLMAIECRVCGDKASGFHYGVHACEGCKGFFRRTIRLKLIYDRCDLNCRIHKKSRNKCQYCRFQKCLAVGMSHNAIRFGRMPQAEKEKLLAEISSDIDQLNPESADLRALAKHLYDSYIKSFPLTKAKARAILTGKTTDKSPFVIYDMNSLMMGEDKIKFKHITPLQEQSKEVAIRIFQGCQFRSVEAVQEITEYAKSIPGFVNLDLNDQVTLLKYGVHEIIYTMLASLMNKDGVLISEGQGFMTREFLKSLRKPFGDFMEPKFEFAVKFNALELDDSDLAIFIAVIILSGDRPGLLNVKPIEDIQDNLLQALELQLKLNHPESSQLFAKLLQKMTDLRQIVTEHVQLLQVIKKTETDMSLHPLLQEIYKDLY

`C=CC(=O)OCCCCCC(C)C`: the Potency result in assay [1], in assay [2], in [5], in assay [6], in [7] and in [8] was “inactive” throughout. Also, the compound was called inactive in assay [3] and in assay [4].

Regarding `COc1cc(-c2ccc(N)c(OC)c2)ccc1N`, the Potency result in assay [1], in assay [6], in [7] and in assay [8] was “inactive” throughout. The outcome in assay [3], in assay [4] and in assay [10] was inactive. Besides, in [9], the Potency entry was “inactive and 33.1 µM (active)”.

On to `Oc1ccc(Cl)cc1`, for which the Potency result in assay [1], in assay [2], in [5], in assay [6], in assay [7] and in assay [8] was “inactive” throughout. The compound was called inactive in [3] and in assay [10].

On to `Cl/C=C/Cl`, for which the Potency result in assay [1], in [2], in [5], in assay [6], in assay [7] and in assay [8] was “inactive” throughout. The compound was classed as inactive in [3] and in [10].

Turning to `Nc1ccc(N)cc1`, the Potency entry in [1] was “inactive and 54.7 µM (active) and 43.3 µM (active)”; in [5] it was 8.67 µM (active) and 10.6 µM (active). Also, the compound was classed as inactive in assay [3], in assay [4] and in [10]. Also, the Potency result in assay [9], in assay [6] and in assay [7] was “inactive” each time.

For the compound `O=C(O)C(Br)Br`, the Potency result in [1], in [9], in assay [6], in assay [7] and in assay [8] was “inactive” in each case. Further, the call in [3] and in assay [4] was inactive. For the same compound, the Potency in assay [5] is 86.3 nM (active).

For `Nc1nc(N)nc(NC2CC2)n1`, the Potency result in [1], in assay [2], in assay [6] and in [7] was “inactive” each time. For the same compound, the compound was called inactive in assay [3]. Further, the Potency result in assay [8] is “inactive and 43.6 µM (active)”.

In the case of `CC(C)CCCCCCOC(=O)c1ccccc1C(=O)OCCCCCCC(C)C`, the Potency result in [1], in assay [2], in assay [5], in assay [6], in assay [7] and in assay [8] was “inactive” in each case. In addition, in assay [3], the compound was called inactive.

As to `C/C=C/c1ccc2c(c1)OCO2`, the Potency entry in [1], in assay [5], in [6], in assay [7] and in assay [8] was “inactive” throughout. The compound was called inactive in assay [3], in assay [4] and in assay [10].
